The source of these data is PubChem BioAssay (NCATS).

Structures are written as SMILES. “And” between values parts separate entries of the source, which are not always exact repeats. Equal entries are not always repeated. Inconclusive results are not listed. The source made the active and inactive calls. Unless noted, the call rests on the fitted dose curve; in most records, active means well fitted curve in the direction sought with a large enough effect; inconclusive means small, poorly fitted or top-dose-only effect, or another doubt; inactive means no such curve, though single readings can be large; an effect the other way counts as inactive or inconclusive.

The target in assay [1] is Estrogen receptor (Homo sapiens) (UniProt P03372). Briefly: qHTS assay for small molecule antagonists of estrogen receptor alpha signaling (AID 588513; active means well fitted curve in the direction sought with a large enough effect in the signal ratio, with a control signal flat, not every such curve was filed as active; the % refers to the signal ratio; further: on the % scale 0 is the no-effect control and ±100 the full control effect). The method in brief: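 Antagonist-mode qHTS in ER-alpha-UAS-bla HEK 293 cells: compound titration, 0.5nM estradiol for 18 h, CCF4 fluorescence, Hill-derived IC50.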
For orientation: In qHTS, concentration-response curves come from the screen itself.

Assay [2] has the same target. Briefly: qHTS assay for small molecule agonists of estrogen receptor alpha signaling (AID 588514; calls by dose curve;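 further: 0% = vehicle only and 100% = reference agonist; nearly all actives have a fitted effect of over 70% in size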). The method in brief:
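Reporter-gene assay. […] controls beta-lactamase in HEK 293 GripTite cells; after 18 hrs with compound, CCF4 substrate is added for 2 hrs and fluorescence is read.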

The target in assay [3] is Peroxisome proliferator-activated receptor gamma (Homo sapiens) (UniProt P37231). Briefly: qHTS assay for small molecule agonists of peroxisome proliferator-activated receptor gamma signaling (AID 588536; active means well fitted curve in the direction sought with a large enough effect in the signal ratio, with a control signal flat, not every such curve was filed as active; the % refers to the signal ratio;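 further: 0% = DMSO basal wells and 100% = rosiglitazone at 2 µM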). The method in brief:
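GeneBLAzer PPAR-gamma-UAS-bla HEK293 cells in 1% charcoal/dextran-treated FBS medium were treated 16 h at 37 C with compounds. Beta-lactamase activity was read by CCF4 ratio (460/530 nm). Response was normalized to 2 uM rosiglitazone (100%) and DMSO, then Hill-fitted for EC50 and efficacy.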

For assay [4] the target is unchanged. Briefly: qHTS assay for small molecule antagonists of peroxisome proliferator-activated receptor gamma signaling (AID 588537; active means well fitted inhibition curve with a large enough effect in the signal ratio, with a control signal flat, not every such curve was filed as active; the % refers to the signal ratio;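 further: reporter cells co-stimulated with 50 nM rosiglitazone agonist during compound treatment; % of control where 0% means no effect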). The method in brief: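 Step one: plate 3000 HEK293 UAS-bla cells per well in medium with 1% stripped serum and hold 6-6.5 h at 37 C. Step two: add compound and 50 nM agonist for 16 h. Step three: CCF4 loading, fluorescence read.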
The target in assay [5] is Vitamin D3 receptor (Homo sapiens) (UniProt P11473). As to the kind of experiment: qHTS assay for small molecule antagonists of vitamin D receptor signaling (AID 588541; calls by dose curve;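 further: receptor activated by calcitriol during compound treatment; series mostly up to about 77 µM; on the % scale 0 is the no-effect control and ±100 the full control effect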). The method in brief:
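VDR-UAS-bla HEK293T cells in 2% charcoal-stripped FBS were stimulated with 1-alpha,25-dihydroxyvitamin D3 (3 nM final) plus compound for 16 h at 37 C. The beta-lactamase CCF4 readout was normalized to 50 nM agonist and DMSO, and Hill fits gave IC50.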

The nature of assay [6]: qHTS assay for small molecule agonists of retinoid X receptor alpha signaling (AID 588544; calls by dose curve;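 on activation: 0% = DMSO basal wells and 100% = reference agonist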). As to conditions: HEK293T RXRa-UAS-bla, beta-lactamase reporter, 18 h; 530 nm emission.
Assay [7] concerns the target Retinoic acid receptor RXR-alpha (Homo sapiens) (UniProt P19793). The assay is described as above.
Assay [8] deals with Thyroid hormone receptor beta (Homo sapiens) (UniProt P10828). Briefly: qHTS assay for small molecule agonists of thyroid hormone receptor beta signaling (AID 588545; calls by dose curve). The method in brief: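 Agonist-mode beta-lactamase reporter assay, HEK 293 cells, 2% charcoal/dextran FBS; cells plated 4 hrs, compound 18 hrs at 37 C, CCF4 2 hrs RT. Normalized to 10 nM T3 (100%) and DMSO (0%); Hill fit gives EC50, efficacy.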

Assay [9] can be described thus: qHTS assay for small molecule antagonists of retinoid X receptor alpha signaling (AID 588546; active means well fitted inhibition curve with a large enough effect in the signal ratio, with a control signal flat, not every such curve was filed as active; the % refers to the signal ratio;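 further: cells stimulated with 9-cis-retinoic acid as agonist; on the % scale 0 is the no-effect control and ±100 the full control effect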). As to conditions: HEK293T RXRa-UAS-bla, beta-lactamase ratio, antagonist mode; measured here: W530 green channel, cytotoxicity proxy. The method in brief: (§1)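 Beta-lactamase reporter inhibition, read as CCF4 fluorescence ratio (ex 405, em 460/530 nm) after 2 h at RT. HEK293T UAS-bla cells, 2500/well, were stimulated with 9-cis-RA at 500 or 100 nM final alongside test compound for 18 h at 37 C.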

Assay [10] concerns the target Retinoic acid receptor RXR-alpha (Homo sapiens) (UniProt P19793). The assay is described as above. As to conditions: HEK293T RXRa-UAS-bla, beta-lactamase ratio, antagonist mode. The method in brief:
as §1

Assay [11] has as its target Thyroid hormone receptor beta (Homo sapiens) (UniProt P10828). Briefly: qHTS assay for small molecule antagonists of thyroid hormone receptor beta signaling (AID 588547; active means well fitted inhibition curve with a large enough effect in the signal ratio, with a control signal flat, not every such curve was filed as active; the % refers to the signal ratio;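 further: cells stimulated with 0.4 nM T3 agonist during compound exposure; series mostly up to about 77 µM; on the % scale 0 is the no-effect control and ±100 the full control effect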). As to conditions: TR-UAS-bla HEK293, beta-lactamase ratio, antagonist mode, 18 h. The method in brief:
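TR-UAS-bla GripTite HEK293 cells in 2% charcoal/dextran FBS medium; compounds 0.59 nM to 92 uM with T3 at 0.4nM final, 18 h at 37 C. Beta-lactamase read by CCF4 fluorescence (460/530 nm); Hill fits gave IC50 and efficacy.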

Assay [12] in a line: qHTS assay for small molecule activators of the p53 signaling pathway (AID 651743; active means well fitted activation curve with a large enough effect in the signal ratio, not every such curve was filed as active; the % refers to the signal ratio; further: series mostly up to about 92 µM; % of control where 0% means no effect). As to conditions: HCT-116 p53RE-bla, beta-lactamase FRET ratio, 16 h; activation: stronger effect = higher value. In short, it runs like this:
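HCT-116 p53RE-bla, 4,000 cells/well; 5 h settle; cpd/DMSO 16 h, 37 C; LiveBLAzer B/G 2 h RT; fluorescence intensity.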

The nature of assay [13]: qHTS assay for environmental chemicals that activate the Aryl hydrocarbon Receptor (AhR) signaling pathway (AID 651777). Further: % of control where 0% means no effect; nearly all actives have a fitted effect of over 15% in size. As to conditions: 1A2-DRE human hepatoma cells, luciferase, 24 h; activation: stronger effect = higher value. In short, it runs like this: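 Human hepatoma 1A2-DRE cells, stably carrying a dioxin response element and CYP1A2 promoter driving luciferase, were exposed to compounds for 24 hr at 37 C and 5% CO2. Luciferase signal was then read after 30 min One-Glo at room temperature.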

The target of assay [14] is Peroxisome proliferator-activated receptor alpha (Homo sapiens) (UniProt Q07869). As to the kind of experiment: qHTS assay for small molecule agonists of the peroxisome proliferator-activated receptor alpha (PPARalpha) signaling pathway (AID 651778). Further: % of control where 0% means no effect. As to conditions: PathHunter PPARalpha complementation, chemiluminescence, 6 h; max response: stronger effect = higher value. The method in brief: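 Enzyme-fragment complementation assay in which ligand-bound PPARalpha translocates and forms an active enzyme that generates chemiluminescence. Cells were plated overnight, exposed to compound for 6 hr at 37 C, and then given detection reagent for 60 min at room temperature.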

Assay [15] in a line: qHTS assay for small molecule agonists of the antioxidant response element (ARE) signaling pathway measured by Nrf2-dependant transcriptional activity (AID 720636; active means well fitted curve in the direction sought with a large enough effect in the repeat runs; an effect the other way counts as inactive or inconclusive; further: % of control where 0% means no effect). In short, it runs like this:
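ARE-luc HepG2 cells carrying an Nrf2-responsive luciferase reporter were plated in medium with 1% dialyzed FBS, left 6 hr at 37 C to attach, then exposed to compound for 16 hr. Luciferase luminescence was read after ONE-Glo addition.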

Assay [16] is described as follows: qHTS assay for small molecule agonists of the antioxidant response element (ARE) signaling pathway measured by Nrf2-dependant transcriptional activity - cell viability counter screen (AID 720653; active means well fitted curve in the direction sought with a large enough effect in the repeat runs; an effect the other way counts as inactive or inconclusive; further: on the % scale 0 is the no-effect control and ±100 the full control effect). As to conditions: ARE-bla HepG2 viability, CellTiter-Glo ATP luminescence, 16 h; max response: stronger effect = lower value. In short, it runs like this: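 ARE-bla HepG2 cells treated with compounds for 16 h at 37C; this counter screen measures viability as intracellular ATP by CellTiter-Glo luminescence after 30 min at room temperature.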

Assay [17] can be described thus: qHTS assay for cell viability of HEK293 cells (AID 743288). Further: on the % scale 0 is the no-effect control and ±100 the full control effect; nearly all actives have a fitted effect of over 50% in size. As to conditions: ATP luminescence (CellTiter-Glo), 18 h; max response: stronger effect = lower value. The method in brief:
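Luminescent ATP quantitation served as the viability read-out. Cells (parental HEK293, 2,000/well) received compounds after at least 5 h at 37 C and were exposed for 18 h before a 30 min room-temperature reagent step.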

A short description of assay [18]: qHTS assay for cell viability of the p53RE-bla HCT-116 cell line (AID 743292). Further: on the % scale 0 is the no-effect control and ±100 the full control effect; nearly all actives have a fitted effect of over 55% in size. In short, it runs like this: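 CellSensor p53RE-bla HCT-116 cells, 4,000/well, preincubated 5 h at 37 C, then exposed to compounds in DMSO for 16 h at 37 C. Viability read as CellTiter-Glo luminescence (intracellular ATP) after 30 min at room temperature.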
Assay [19] deals with Nuclear receptor subfamily 1 group I member 2 (Rattus norvegicus) (UniProt Q9R1A7). Briefly: qHTS assay for small molecule activators of the rat pregnane X receptor (rPXR) signaling pathway (AID 651751; call rule not given here; further: 0% is about no effect). As to conditions: rPXR reporter cells, luciferase (One-Glo), 24 h.
The target in assay [20] is Peroxisome proliferator-activated receptor delta (Homo sapiens) (UniProt Q03181). As to the kind of experiment: qHTS assay for small molecule agonists of peroxisome proliferator-activated receptor delta signaling (AID 588534; calls by dose curve;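 further: 0% = DMSO basal wells and 100% = positive control agonist at 10 µM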). In short, it runs like this: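 Reporter cells were plated and held 5 hrs at 37 C before compounds were added. After 18 hrs at 37 C, CCF4 dye was loaded for 2 hrs at RT and fluorescence measured.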
Sequence of Peroxisome proliferator-activated receptor delta (Homo sapiens) (Q03181 whole entry, looked up): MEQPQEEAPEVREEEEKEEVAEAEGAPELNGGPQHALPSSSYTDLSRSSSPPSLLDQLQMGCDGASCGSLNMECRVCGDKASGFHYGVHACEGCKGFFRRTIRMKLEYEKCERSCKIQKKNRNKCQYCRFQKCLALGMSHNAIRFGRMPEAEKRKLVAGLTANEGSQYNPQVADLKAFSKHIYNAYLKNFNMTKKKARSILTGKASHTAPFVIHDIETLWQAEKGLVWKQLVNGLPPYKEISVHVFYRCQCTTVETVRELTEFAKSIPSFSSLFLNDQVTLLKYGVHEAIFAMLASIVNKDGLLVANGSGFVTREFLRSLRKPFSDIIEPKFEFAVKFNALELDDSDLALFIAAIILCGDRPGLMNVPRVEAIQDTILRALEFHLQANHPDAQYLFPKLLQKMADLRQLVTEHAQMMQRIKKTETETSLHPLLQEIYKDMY

Sequence of Nuclear receptor subfamily 1 group I member 2 (Rattus norvegicus) (Q9R1A7 whole entry, looked up): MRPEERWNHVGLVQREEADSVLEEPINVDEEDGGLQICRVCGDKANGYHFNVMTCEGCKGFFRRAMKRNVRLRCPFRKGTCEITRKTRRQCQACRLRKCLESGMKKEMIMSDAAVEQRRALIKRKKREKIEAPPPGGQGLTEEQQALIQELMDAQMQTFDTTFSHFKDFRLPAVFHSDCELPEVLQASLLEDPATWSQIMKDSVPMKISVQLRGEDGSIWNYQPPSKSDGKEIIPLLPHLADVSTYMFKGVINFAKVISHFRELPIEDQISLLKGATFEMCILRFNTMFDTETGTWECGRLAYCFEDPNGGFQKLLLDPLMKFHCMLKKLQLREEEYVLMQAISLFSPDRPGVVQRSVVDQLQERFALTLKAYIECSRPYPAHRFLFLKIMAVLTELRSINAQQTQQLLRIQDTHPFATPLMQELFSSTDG
Sequence of Vitamin D3 receptor (Homo sapiens) (P11473 whole entry, looked up): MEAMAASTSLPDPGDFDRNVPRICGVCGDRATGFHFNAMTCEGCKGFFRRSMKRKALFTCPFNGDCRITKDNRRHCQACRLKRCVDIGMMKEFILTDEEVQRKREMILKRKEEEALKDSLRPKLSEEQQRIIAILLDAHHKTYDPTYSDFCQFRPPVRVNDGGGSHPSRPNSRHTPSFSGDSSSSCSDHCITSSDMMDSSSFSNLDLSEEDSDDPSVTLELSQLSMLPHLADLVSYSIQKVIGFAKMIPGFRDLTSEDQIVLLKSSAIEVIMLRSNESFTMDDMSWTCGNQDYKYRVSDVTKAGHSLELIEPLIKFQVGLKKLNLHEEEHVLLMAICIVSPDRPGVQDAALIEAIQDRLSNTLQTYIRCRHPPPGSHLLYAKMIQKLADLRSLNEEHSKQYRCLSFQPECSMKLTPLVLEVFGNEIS
Sequence of Retinoic acid receptor RXR-alpha (Homo sapiens) (P19793 whole entry, looked up): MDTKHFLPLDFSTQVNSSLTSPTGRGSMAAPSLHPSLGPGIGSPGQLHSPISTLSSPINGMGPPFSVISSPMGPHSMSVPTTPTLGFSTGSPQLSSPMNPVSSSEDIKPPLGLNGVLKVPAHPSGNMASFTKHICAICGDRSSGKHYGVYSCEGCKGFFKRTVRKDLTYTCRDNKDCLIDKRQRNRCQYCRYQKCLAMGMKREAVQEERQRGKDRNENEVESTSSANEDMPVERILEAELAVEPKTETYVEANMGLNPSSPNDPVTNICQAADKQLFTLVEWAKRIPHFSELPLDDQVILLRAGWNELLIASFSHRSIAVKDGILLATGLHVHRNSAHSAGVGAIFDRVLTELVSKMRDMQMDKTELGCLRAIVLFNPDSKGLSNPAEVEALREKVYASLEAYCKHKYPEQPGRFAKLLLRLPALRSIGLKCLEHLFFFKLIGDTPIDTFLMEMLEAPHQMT
Sequence of Thyroid hormone receptor beta (Homo sapiens) (P10828 whole entry, looked up): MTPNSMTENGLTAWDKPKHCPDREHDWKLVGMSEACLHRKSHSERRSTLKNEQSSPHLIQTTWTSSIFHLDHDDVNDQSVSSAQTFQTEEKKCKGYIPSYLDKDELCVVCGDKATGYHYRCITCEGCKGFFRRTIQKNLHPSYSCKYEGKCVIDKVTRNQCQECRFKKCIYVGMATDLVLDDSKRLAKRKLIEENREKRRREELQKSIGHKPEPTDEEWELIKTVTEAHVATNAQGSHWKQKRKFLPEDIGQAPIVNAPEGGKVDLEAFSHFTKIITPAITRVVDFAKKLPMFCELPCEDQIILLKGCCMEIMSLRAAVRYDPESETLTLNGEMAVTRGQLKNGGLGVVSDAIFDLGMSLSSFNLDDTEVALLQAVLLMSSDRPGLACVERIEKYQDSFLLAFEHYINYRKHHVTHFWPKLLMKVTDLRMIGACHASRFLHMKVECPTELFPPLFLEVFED
Sequence of Peroxisome proliferator-activated receptor gamma (Homo sapiens) (P37231 whole entry, looked up): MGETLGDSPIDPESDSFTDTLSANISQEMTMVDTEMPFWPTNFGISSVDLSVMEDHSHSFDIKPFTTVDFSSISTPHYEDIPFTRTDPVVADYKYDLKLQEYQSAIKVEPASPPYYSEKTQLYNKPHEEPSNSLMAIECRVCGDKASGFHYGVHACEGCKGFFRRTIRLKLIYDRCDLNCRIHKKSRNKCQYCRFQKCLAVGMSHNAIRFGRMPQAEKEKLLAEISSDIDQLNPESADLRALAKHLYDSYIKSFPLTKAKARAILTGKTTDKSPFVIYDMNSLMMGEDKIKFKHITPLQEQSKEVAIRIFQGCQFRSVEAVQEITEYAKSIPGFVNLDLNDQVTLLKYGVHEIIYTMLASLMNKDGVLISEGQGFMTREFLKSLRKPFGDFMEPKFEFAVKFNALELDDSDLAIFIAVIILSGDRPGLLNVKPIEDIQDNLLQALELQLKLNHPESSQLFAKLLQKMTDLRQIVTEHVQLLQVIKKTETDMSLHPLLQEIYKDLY
Sequence of Estrogen receptor (Homo sapiens) (P03372 whole entry, looked up): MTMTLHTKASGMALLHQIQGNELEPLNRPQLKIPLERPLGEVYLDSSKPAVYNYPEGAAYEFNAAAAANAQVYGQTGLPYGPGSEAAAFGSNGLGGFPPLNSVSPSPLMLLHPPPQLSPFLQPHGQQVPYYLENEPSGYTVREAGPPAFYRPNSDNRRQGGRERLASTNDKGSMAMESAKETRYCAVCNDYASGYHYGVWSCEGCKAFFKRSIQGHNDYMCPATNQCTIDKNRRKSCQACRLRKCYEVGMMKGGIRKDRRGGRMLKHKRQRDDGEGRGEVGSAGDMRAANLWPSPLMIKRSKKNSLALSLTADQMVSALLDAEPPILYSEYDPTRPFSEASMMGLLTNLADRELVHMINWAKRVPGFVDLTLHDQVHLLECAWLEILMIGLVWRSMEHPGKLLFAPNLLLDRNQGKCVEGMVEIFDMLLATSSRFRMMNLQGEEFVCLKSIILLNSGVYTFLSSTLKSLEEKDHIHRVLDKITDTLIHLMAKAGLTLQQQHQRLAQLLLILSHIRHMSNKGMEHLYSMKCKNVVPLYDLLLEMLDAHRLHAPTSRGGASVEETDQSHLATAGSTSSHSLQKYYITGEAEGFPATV
Sequence of Peroxisome proliferator-activated receptor alpha (Homo sapiens) (Q07869 whole entry, looked up, the tested form may be a part): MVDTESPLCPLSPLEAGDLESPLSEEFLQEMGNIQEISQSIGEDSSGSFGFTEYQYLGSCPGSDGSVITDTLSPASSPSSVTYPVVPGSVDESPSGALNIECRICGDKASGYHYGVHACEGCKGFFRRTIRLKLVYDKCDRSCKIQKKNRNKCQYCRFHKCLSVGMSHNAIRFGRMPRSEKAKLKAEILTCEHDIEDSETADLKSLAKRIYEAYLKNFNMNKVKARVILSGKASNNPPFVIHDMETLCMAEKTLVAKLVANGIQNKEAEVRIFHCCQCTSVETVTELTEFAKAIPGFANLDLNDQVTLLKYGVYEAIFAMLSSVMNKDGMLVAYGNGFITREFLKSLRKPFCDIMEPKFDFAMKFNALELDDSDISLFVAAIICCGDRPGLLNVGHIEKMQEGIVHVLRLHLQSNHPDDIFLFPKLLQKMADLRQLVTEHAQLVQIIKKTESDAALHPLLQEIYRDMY

`Cc1cc(Cl)ccc1OCC(=O)O`: the Potency result in assay [1], in assay [2], in [3], in assay [4], in assay [5] and in assay [7] was “inactive” throughout. For the same compound, the Potency entry in [8], in assay [15] and in [18] was “inactive” in each case. In addition, the max response in assay [6] was -7.53%; in [9], -3.03% and 10.9%; in [10], 3.77% (inactive) and -0.223% (inactive); in [14], 0.459% (inactive) and -1.12% (inactive); in assay [16] it was 17.3% (inactive) and -19.3% (inactive); in assay [17], -1.7% (inactive) and -11.8% (inactive). In [19], the max response was -1.6% (inactive) and -6.7% (inactive). The activity change % (negative = inhibition) in assay [11] was 22.2% (inactive) and -4.04% (inactive). For the same compound, the activation was -6.22% (inactive) and 0.0507% (inactive) in assay [12]; 0.725% (inactive) and -1.61% (inactive) in assay [13].

Take `c1cc2c3c(cccc3c1)CC2`: the Potency entry in assay [1], in assay [2], in [4], in [7], in assay [8] and in assay [15] was “inactive” throughout. Also, the Potency result in assay [18] is “inactive”. In addition, the compound was called inactive in [20]. In addition, the max response is -7.15% in assay [6]; -4.84% in [9]; -3.28% (inactive) in [10]; -0.57% (inactive) in [14]; 18.9% (inactive) in [16]; -7.08% (inactive) in assay [17]. Moreover, in [19], the max response was 0.0529% (inactive). Further, the activity change % (negative = inhibition) in assay [11] was 3.51% (inactive). The activation was 5.25% (inactive) in assay [12] and 0.274% (inactive) in assay [13].

In the case of `C/C=C(\C)C(=O)O[C@H]1C[C@@H](OC(C)=O)[C@@]2(C(=O)OC)CO[C@H]3[C@@H](O)[C@@](C)([C@]45O[C@@]4(C)[C@H]4C[C@@H]5O[C@@H]5OC=C[C@@]54O)[C@H]4[C@]1(CO[C@]4(O)C(=O)OC)[C@@H]32`, the Potency entry in assay [1], in assay [2], in assay [3], in [4], in [5] and in [7] was “inactive” each time. The Potency result in [8], in [15] and in [18] was “inactive” in each case. Moreover, the outcome in assay [20] was inactive. The max response in [6] is -0.369%; in assay [9], -5.84%; in [10], 9.93% (inactive); in [14], -3.71% (inactive); in assay [16] it was -22.9% (inactive); in assay [17], -0.199% (inactive). Also, in [11], the activity change % (negative = inhibition) is 7.18% (inactive). The activation in assay [12] is 6.01% (inactive); in assay [13] it was -0.999% (inactive).

In the case of `CC(Oc1cc(Cl)c(Cl)cc1Cl)C(=O)O` (stereo not drawn), the Potency result in assay [1], in assay [2], in [4], in assay [5], in [7] and in assay [15] was “inactive” throughout. Moreover, the Potency entry in [18] is “inactive”. The compound was classed as inactive in [20]. The max response in [6] is -8.77%; in assay [9] it was -19.8%; in assay [14], -0.109% (inactive); in assay [16], 15.3% (inactive); in assay [17], 0.242% (inactive); in [19], 2.63% (inactive). Moreover, the activation in assay [13] is 2.71% (inactive).

Turning to `CNC(=O)Oc1cccc2c1OC(C)(C)C2O` (stereo not drawn), the Potency entry in assay [1], in assay [2], in assay [3], in assay [5], in assay [7] and in [15] was “inactive” in each case. The Potency result in [18] is “inactive”. Further, the call in assay [20] was inactive. Further, the max response in assay [6] was -10.1%; in assay [9], -12.4%; in [10], -10.3% (inactive); in [14], -1.14% (inactive); in assay [16] it was -15.8% (inactive); in assay [17], -0.251% (inactive). Besides, the max response in [19] is -0.827% (inactive). Besides, the activity change % (negative = inhibition) in assay [11] is 7.05% (inactive). Also, the activation in assay [12] is -0.021% (inactive).
